Inconclusive results are not listed. Calls of active or inactive are those of the source. Unless noted, calls follow the shape of the full dose curve.
How the values were obtained:
[1] = qHTS assay to identify small molecule antagonists of the estrogen related receptor signaling pathway with the pleiotropic PPARgamma coactivator (PGC) from Tox21 10K library - cell viability counter screen (AID 1224840; active = well fitted cell-killing curve with a large enough effect in the repeat runs, not every such curve was filed as active; also: nearly all actives have a fitted effect of over 40% in size)
Procedure, shortened: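 Following seeding of 2,000 PGC/ERR cells/well and 6 hours' incubation, test compounds were delivered in DMSO. The plates then sat 17.5 hours at 37 C before a fluorogenic live-cell protease reagent (CellTiter-Fluor) was read after 30 min.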

[2] = biological target: Thyrotropin receptor (Homo sapiens) (UniProt P16473); test: qHTS assay to identify small molecule agonists of the thyroid stimulating hormone receptor (TSHR) signaling pathway (AID 1224843); also: nearly all actives have a fitted effect of over 45% in size; also: potency is read from the fitted curve at half-maximal effect
Sequence of Thyrotropin receptor (Homo sapiens) (P16473 whole entry, looked up): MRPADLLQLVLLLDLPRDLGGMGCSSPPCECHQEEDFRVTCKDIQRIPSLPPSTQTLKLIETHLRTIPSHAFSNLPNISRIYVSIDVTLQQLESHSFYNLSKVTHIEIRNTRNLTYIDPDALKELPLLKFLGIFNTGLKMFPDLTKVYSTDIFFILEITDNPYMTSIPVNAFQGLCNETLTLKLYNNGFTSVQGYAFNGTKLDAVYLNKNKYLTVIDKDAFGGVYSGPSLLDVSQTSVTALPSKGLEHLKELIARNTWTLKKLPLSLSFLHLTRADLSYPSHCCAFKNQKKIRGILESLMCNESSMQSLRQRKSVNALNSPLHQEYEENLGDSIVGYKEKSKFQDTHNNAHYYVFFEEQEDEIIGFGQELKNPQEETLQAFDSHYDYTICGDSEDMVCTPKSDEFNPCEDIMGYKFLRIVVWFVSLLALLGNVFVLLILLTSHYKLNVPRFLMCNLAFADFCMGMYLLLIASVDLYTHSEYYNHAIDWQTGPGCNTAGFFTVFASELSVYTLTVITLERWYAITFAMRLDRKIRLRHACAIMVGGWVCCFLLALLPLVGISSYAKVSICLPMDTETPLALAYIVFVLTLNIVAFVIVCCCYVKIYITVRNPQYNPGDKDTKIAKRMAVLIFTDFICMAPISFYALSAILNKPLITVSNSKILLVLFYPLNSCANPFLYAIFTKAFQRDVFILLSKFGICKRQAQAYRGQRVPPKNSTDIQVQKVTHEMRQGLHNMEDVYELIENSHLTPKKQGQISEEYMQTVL
Procedure, shortened: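 HEK293 cells stably bearing the thyrotropin receptor were plated at 800 cells/well and challenged with compound (30 min, RT). Accumulated cAMP was quantified via cAMP-d2 competing for cryptate-tagged antibody.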

[3] = qHTS assay to identify small molecule agonists of the hypoxia (HIF-1) signaling pathway - cell viability counter screen (AID 1224844); also: nearly all actives have a fitted effect of over 50% in size
Procedure, shortened: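 Cells (HRE-bla ME-180, 2,000 per well) sat 5 hrs at 37C, got compound for 17 hrs, were read for CCF4-AM FRET, and were finally lysed with CellTiter-Glo for a 30 min room-temperature luminescence read.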

[4] = qHTS assay to identify small molecule agonists of H2AX (AID 1224845; active = well fitted activation curve with a large enough effect in the signal ratio in the repeat runs, not every such curve was filed as active; the % refers to the signal ratio)
Procedure, shortened: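 Phospho-H2AX Ser139 measured by HTRF (ex 320 nm; em 665 and 620 nm) after 24 hr antibody incubation. Compounds, 15 concentrations, 0.76% DMSO, were applied to CHO-K1 cells for 3hr at 37C before lysis.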

[5] = qHTS assay to identify small molecule agonists of the hypoxia (HIF-1) signaling pathway (AID 1224846; active = well fitted activation curve with a large enough effect in the signal ratio in the repeat runs, not every such curve was filed as active; the % refers to the signal ratio)
Procedure, shortened: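 A low-serum medium (0.5% dialyzed FBS) holding 2,000 HRE-bla ME-180 cells per well is preincubated for 5 hrs, dosed with compounds by pintool, and kept a further 17 hrs at 37C, 5% CO2 before CCF4-AM FRET detection of beta-lactamase.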

[6] = qHTS assay to identify small molecule agonists of the estrogen related receptor signaling pathway with the pleiotropic PPARgamma coactivator (PGC) from Tox21 10K library (AID 1224842; active = well fitted curve in the direction sought with a large enough effect in the repeat runs; an effect the other way counts as inactive or inconclusive; also: nearly all actives have a fitted effect of over 15% in size)
Procedure, shortened: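 Luminescence from One-Glo (30 min, room temperature) measured after PGC/ERR cells had 18 h at 37 C with pinned compound (23 nL in DMSO). Cells had been seeded at 2,000 per well and pre-incubated 6 h.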

[7] = qHTS assay to identify small molecule agonists of H2AX - cell viability counter screen (AID 1224847);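 also: wild-type CHO-K1 cells; top concentration of the series differs between compounds; nearly all actives have a fitted effect of over 30% in size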
Procedure, shortened: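 CHO-K1 wt, 1000 cells/well, o/n 37C; cpds 15 conc, 3 h 37C, 0.76% DMSO; CellTiter-Glo, 30 min RT, luminescence.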

[8] = qHTS assay to identify small molecule antagonists of the estrogen related receptor (ERR) signaling pathway from Tox21 library (AID 1224848; active = well fitted curve in the direction sought with a large enough effect in the repeat runs; an effect the other way counts as inactive or inconclusive; also: nearly all actives have a fitted effect of over 50% in size)
Procedure, shortened: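 Reading was by luminescence 30 min after ONE-Glo addition. Before that, ERR cells at 2,000 per well had rested 6 h at 37 C/5% CO2 and then received pin-tooled compounds in DMSO for 18 h at 37 C.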

[9] = qHTS assay to identify small molecule agonists of the estrogen related receptor (ERR) signaling pathway from Tox21 library (AID 1224849); conditions: ERR reporter cell line, ONE-Glo luciferase, 18 h; at 92.4 µM (top of the series) unless noted; also: nearly all actives have a fitted effect of over 15% in size
Procedure, shortened: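 Screening used an NTP-provided ERR luciferase cell line. Compounds in DMSO were added 6 h after seeding and left 18 h at 37 C before a 30 min ONE-Glo step and luminescence reading.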
% is scaled to controls: 0 for no effect and ±100 for the full control effect.

C[C@@H]1CCC[C@H](C)N1CCCC(O)(c1ccccc1)c1ccccn1 (stereo partly specified)
inactive: outcome [1] | Potency [2] | outcome [3] | outcome [4] | outcome [5]

O=C(O)P(=O)(O)O
inactive: outcome [1] | Potency [2] | outcome [3] | outcome [4]

CCCCS
inactive: outcome [1] | Potency [2] | outcome [3] | outcome [4]

C/C(=N\O)c1ccc(OCC(=O)N2CCCCC2)cc1
inactive: outcome [1] | Potency [2] | outcome [3] | outcome [4] | outcome [5]

CC(=O)/C=C/C=C1/C2CCC(C2)C1(C)C (stereo unspecified)
active: Potency [2] 18.8 µM
inactive: outcome [1] | outcome [3] | outcome [4] | outcome [5]

CCc1ccc(CC)cc1
inactive: outcome [1] | Potency [2] | outcome [3] | outcome [4] | outcome [5]

C=CCON/C(CCC)=C1\C(=O)CC(C)(C)C(C(=O)OC)=C1O
inactive: outcome [1] | Potency [2] | outcome [3] | outcome [4] | outcome [5]

Cc1ccccc1OCC(=O)O
inactive: outcome [1] | Potency [6] | outcome [3] | outcome [4] | outcome [5] | outcome [7] | outcome [8] | activity change, positive = activation [9] 0.72%

CCCC(=O)OC
inactive: outcome [1] | Potency [2] | outcome [3] | outcome [4] | outcome [5]

CC(C)(C)C(=O)NCCCC(=O)O
inactive: outcome [1] | Potency [2] | outcome [3] | outcome [4] | outcome [5]

CC(C)=CCC/C(C)=C\C#N
inactive: outcome [1] | Potency [2] | outcome [3] | outcome [4] | outcome [5]

NS(=O)(=O)c1cc2c(cc1C(F)(F)F)NCNS2(=O)=O
inactive: outcome [1] | Potency [2] | outcome [3] | outcome [4]

CCOC(=O)CC(C(C)=O)C(C)=O
inactive: outcome [1] | Potency [2] | outcome [3] | outcome [4] | outcome [5]

C[C@H]1COc2c(C3(N)CC3)c(F)cc3c(=O)c(C(=O)O)cn1c23
inactive: outcome [1] | Potency [2] | outcome [3] | outcome [4] | outcome [5]

COC(=O)C(c1ccccc1Cl)N1CCc2sccc2C1 (stereo unspecified)
active: Potency [2] 16.8 µM
inactive: outcome [1] | Potency [6] | outcome [3] | outcome [4] | outcome [7] | outcome [8] | activity change, positive = activation [9] -2.43% [at 42.5 µM]

CCCCCC(CC)OC(=O)CCCOc1ccc(Cl)cc1Cl (stereo unspecified)
inactive: outcome [1] | Potency [6] | outcome [3] | outcome [4] | outcome [7] | outcome [8] | activity change, positive = activation [9] 6.42%

CC(O)CCCCn1c(=O)c2c(ncn2C)n(C)c1=O (stereo unspecified)
inactive: outcome [1] | Potency [2] | outcome [3] | outcome [4] | outcome [5] | outcome [7]

C=CCN1CCc2nc(N)sc2CC1
inactive: outcome [1] | Potency [2] | outcome [3] | outcome [4] | outcome [5]

CCCC[O][Al]([O]CCCC)[O]CCCC
inactive: outcome [1] | Potency [2] | outcome [3] | outcome [4] | outcome [5]

Source: PubChem BioAssay (Tox21)
